High-throughput results as filed in PubChem.
Shown are actives, neighbours in structure and some others; about 2% of the full set was active somewhere.
p53 PUMA act: restores mutant p53 pathway signaling in SW480 cells. SW480 PUMA-promoter luciferase, p53 mutant reactivation. activation, % at 9.98 µM. 1.5% of 28,000 active. AID 624151; in the data active = activation above about 52%; inconclusive = no clear call, values can overlap the other calls
STK33 kin inh: human STK33 kinase inhibition; Q9BYT3; ADP-Glo luminescence, MBP substrate; inhibition, % at 12.5 µM; 0.44% of 27,000 active; AID 2322; in the data active = inhibition above about 20%; inconclusive = no clear call, values can overlap the other calls
Target sequence (Q9BYT3 whole entry, looked up): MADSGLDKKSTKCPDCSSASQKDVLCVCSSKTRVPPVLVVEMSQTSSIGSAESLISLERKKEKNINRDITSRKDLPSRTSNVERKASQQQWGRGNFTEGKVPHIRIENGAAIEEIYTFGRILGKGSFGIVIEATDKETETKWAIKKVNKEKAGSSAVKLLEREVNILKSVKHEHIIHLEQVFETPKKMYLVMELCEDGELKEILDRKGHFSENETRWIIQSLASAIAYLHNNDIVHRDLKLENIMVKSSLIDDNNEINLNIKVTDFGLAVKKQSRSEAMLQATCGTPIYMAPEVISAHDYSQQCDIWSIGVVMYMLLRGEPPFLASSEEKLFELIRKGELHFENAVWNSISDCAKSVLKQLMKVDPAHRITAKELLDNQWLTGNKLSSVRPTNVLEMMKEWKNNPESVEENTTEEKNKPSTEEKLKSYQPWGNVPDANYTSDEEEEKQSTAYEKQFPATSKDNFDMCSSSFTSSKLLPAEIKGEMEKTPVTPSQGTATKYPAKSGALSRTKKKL
ID4 binder: binders of human ID4 protein; P47928; small molecule microarray, Flag-ID4 binding, fluorescence F/B; calls only; 1.2% of 31,000 active; call rule not given here;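 also: a binder raises fluorescence above local background on the spot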
Starred values were filed as active, the others as inactive; i = inactive; u = inconclusive; x = no result shown; + = active, no number.

SMILES	p53 PUMA act	STK33 kin inh	ID4 binder
O=[N+]([O-])c1ccccc1S(=O)(=O)N1CCN(S(=O)(=O)Cc2ccccc2)CC1	0	0	i
Cc1cc(C)nc(NS(=O)(=O)c2ccc(NC(=O)c3ccc(C(=O)c4ccccc4)cc3)cc2)n1	3	-2	+
Cc1ccc(S(=O)(=O)N2CCN(Cc3ccc(OCCO)cc3)CC2)cc1	x	-1	i
Cc1cc2nc(-c3ccc(C)c(NC(=O)COc4ccc([N+](=O)[O-])cc4)c3)oc2cc1C	66*	3	i
CC(C)(C)c1ccccc1NC(=O)c1cccc(Cn2cc(Cl)cn2)c1	-3	x	i
O=C(CSc1ncccc1C(=O)O)Nc1ccc(Oc2ccccc2)cc1	-4	-7	i
Cc1ccc(S(=O)(=O)N2CCN(Cc3cccc(OCCO)c3)CC2)cc1	x	-3	+
CC(=O)Nc1ccc(S(=O)(=O)Nc2cccc(-c3cn4ccc(C)cc4n3)c2)cc1	u	0	i
CC(O)CC(=O)c1cc(O)ccc1O (configuration not stated)	x	2	x
C[C@@H]1CN([C@@H](C)CO)S(=O)(=O)c2ccc(C3=CCCC3)cc2O[C@H]1CN(C)C(=O)Nc1ccc2c(c1)OCO2	x	x	+
C[C@@H]1O[C@@H](O[C@@H]2[C@@H](O)[C@H](O[C@@H]3[C@@H](O)[C@@H](O)[C@H](O[C@H]4[C@H](OC(=O)[C@]56CCC(C)(C)C[C@H]5C5=CCC7[C@@]8(C)C[C@H](O)[C@H](O[C@@H]9O[C@H](C(=O)O)[C@@H](O)[C@H](O)[C@H]9O)[C@@](C)(CO)C8[C@H](O)C[C@@]7(C)[C@]5(C)C[C@H]6O)OC[C@H](O)[C@@H]4O)O[C@H]3C)OC[C@H]2O)[C@H](O)[C@H](O)[C@H]1O (some centres not stated)	x	23*	i
COC(=O)C1=C/c2ccccc2C(C)N(Cc2ccc(OC)cc2)/C=C\1C(=O)OC (configuration not stated)	x	x	i
COc1cc(/C=C/c2ccc(OC)c(OC)c2)c(CC=C(C)C)c(OC)c1	20	-6	i
Cc1sc(NC(=S)NC(=O)c2ccco2)c(C(N)=O)c1C	59*	2	i
O=C(Nc1sc2c(c1C(=O)NCc1cccnc1)CCCC2)c1ccc(Cl)cc1	24	2	i
CC(=O)Nc1ccc(C(=O)CSc2nnc(-c3ccccc3Cl)o2)cc1	u	3	i
Cc1ccc(C)c(NC(=O)CSc2cc(C)c3ccccc3n2)c1	-4	-1	i
CS(=O)(=O)Nc1ccc(C(=O)NCc2cccnc2)cc1	8	0	i
Nc1ccc(-c2cc(=O)c3cc(O)ccc3o2)cc1	26	8	i
Cc1cc(C(=O)Oc2c(C)cc(C(=O)O)c(O)c2C)c(O)c(C)c1O	7	-10	x
COc1ccc(C(C)C)cc1S(=O)(=O)n1cnc2ccccc21	9	-3	i
O=C(COc1ccccc1)Nc1ccc2oc(-c3cccc(I)c3)nc2c1	36	2	i
O=C(CCSc1ccc([N+](=O)[O-])cc1)Nc1cccc2cccnc12	12	-2	i
Cc1cccc(OCC(=O)Nc2cccc(-c3nc4ccccc4s3)c2)c1C	95*	2	i
Cn1cccc1CNCCCN1CCOCC1	3	0	i
SMILES	p53 PUMA act	STK33 kin inh	ID4 binder
O=C(O)c1cc(NC(=O)C2CC=CCC2C(=O)O)ccc1Cl (configuration not stated)	4	-3	+
C[C@H](CO)N1C[C@H](C)[C@H](CN(C)Cc2cccc(C(=O)O)c2)Oc2cc(C3=CCCC3)ccc2S1(=O)=O	3	x	i
Cc1ccc(C)c(C(Nc2ccccn2)c2ccc3ccc(C)nc3c2O)c1 (configuration not stated)	-21	u	i
O=C(NCc1ccc(F)cc1)[C@@H]1C[C@@H]2C(=O)N3CCC[C@H]3C(=O)N2[C@@H]1c1cccc(OCCO)c1	x	-6	i
Cc1c(C(=O)C2C(=O)C(=O)N(Cc3cccnc3)C2c2ccccn2)cnn1-c1ccccc1 (configuration not stated)	-37	1	+
COc1cc(O)c2c(=O)cc(-c3ccccc3)oc2c1OC	x	23*	i
N#Cc1c(NC(=S)NC(=O)c2cncc(Br)c2)sc2c1CCCC2	17	1	i
Cc1ccc2oc(-c3ccc(C)c(NC(=O)COc4ccc(Br)cc4)c3)nc2c1	65*	3	i
O=C(COc1ccc([N+](=O)[O-])cc1)Nc1ccc2oc(-c3cccc(Br)c3)nc2c1	3	0	i
COc1ccc(-n2nc3cc(C)c(NC(=S)NC(=O)COc4cccc(C)c4)cc3n2)cc1Cl	32	-2	i
Cc1ccc(-c2nn(C)c(=O)c3ccccc23)cc1CNC(=O)CN1CCOCC1	1	-9	i
Cc1cc2c(=O)n(Cc3ccco3)c(SCc3cc(=O)[nH][nH]3)nc2s1	2	-1	i
Cn1ccc2cc3c(cc21)CCN3C(=O)Nc1cccnc1	69*	x	i
O=C(COc1ccc2ccccc2c1)Nc1ccccc1-c1nc2ccccc2s1	18	-1	i
COc1ccccc1OCC(=O)Nc1ccc(-c2nc3ccc(C)cc3[nH]2)cc1	1	17	i
Cc1cc(C)cc(N(C(C)C(=O)O)S(C)(=O)=O)c1 (configuration not stated)	4	0	i
N#Cc1c(NC(=O)CCn2cnc3ccccc3c2=O)sc2c1CCC2	x	0	x
O=C1c2ccccc2C(=O)N1CCCc1nc(-c2ccccn2)no1	11	-5	i
COc1ccccc1NC(=O)CSc1ncnc2sc(-c3ccccc3)cc12	-63	0	i
CC(C)(C)c1ccc(OCC(=O)Nc2ncn[nH]2)c(Br)c1	47	2	i
CC(C)NC(=O)N(C)C[C@H]1OCCCC[C@@H](C)Oc2ccc(NC(=O)Nc3ccc(C(F)(F)F)cc3)cc2C(=O)N([C@@H](C)CO)C[C@H]1C	-64	x	i
C[C@H](CO)N1C[C@H](C)[C@@H](CN(C)Cc2ccccc2F)Oc2ncc(C3=CCCCC3)cc2C1=O	x	x	i
Cc1c(Br)ccc(NC(=O)CSc2nnc(-c3ccc(Cl)cc3)n2C)c1C	107*	2	i
CCn1c(SCC(=O)NC(C)(C)C)nnc1-c1cccc([N+](=O)[O-])c1	-4	-5	i
C[C@H]1CCCCO[C@@H](CN(C)C(=O)Nc2ccccc2)[C@@H](C)CN([C@@H](C)CO)C(=O)c2cc(NC(=O)c3ccncc3)ccc2O1	3	x	+
SMILES	p53 PUMA act	STK33 kin inh	ID4 binder
O=C(CSc1ncnc2sc3c(c12)CCCC3)N1CCc2ccccc21	-4	0	i
CC(=O)c1cccc(NC(=O)CSc2nc3ccccc3c(=O)n2-c2ccccc2)c1	-4	-5	i
O=C(CSc1nnc(-c2ccccn2)n1-c1ccccc1)Nc1ccc(Br)cc1	-3	3	i
COc1ccc2nc(Nc3nc(CSc4ccc(Cl)cc4)cc(=O)[nH]3)nc(C)c2c1	6	6	i
CCc1cccc(OCC(=O)Nc2ccccc2C(N)=O)c1	130*	0	i
O=S(=O)(c1cccc2cccnc12)N1CCN(Cc2cccc(OCCO)c2)CC1	x	-1	x
COc1cccc(NC(=O)/C=C/c2ccc(Cl)cc2)c1	94*	x	i
CCOc1ccc(N2C(=O)CC(Sc3nc(O)c(CC)c(=O)[nH]3)C2=O)cc1 (configuration not stated)	-3	1	+
Cc1cccc(C)c1OCC(=O)Nc1cccc(NC(=O)c2ccco2)c1	5	6	i
C[C@H]1CN([C@@H](C)CO)C(=O)Cc2cc(NC(=O)Cc3ccccc3)ccc2O[C@@H]1CN(C)C(=O)Nc1ccc2c(c1)OCO2	8	-1	i
Cc1cc(I)cnc1NC(=S)NC(=O)c1ccco1	76*	1	i
Cc1ccc(Nc2nc(Oc3ccc(=O)[nH]n3)nc(N3CCOCC3)n2)cc1	-17	8	+
